Assay [1] is described as follows: qHTS of pediatric cancer cell lines to identify multiple opportunities for drug repurposing: Primary screen for control Hh wild type fibroblast cells (AID 1347106).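 Note: series mostly up to about 46 µM; a drop in luminescence marks cytotoxicity and a rise apparent proliferation; nearly all actives have a fitted effect of over 55% in size.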 In short, it runs like this:
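Viability after 48 h compound treatment at 37C, 500-1,000 cells/well, read as ATP luminescence with CellTiter-Glo. Primary screens used 11-point (MIPE, 0.78 nM-46 µM) or 8-point (NPC, 0.59 nM-46 µM) final concentrations; follow-up screens used 11-point dilutions.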
Background: Quantitative high-throughput screening tests each substance at several concentrations.

The nature of assay [2]: qHTS of pediatric cancer cell lines to identify multiple opportunities for drug repurposing: Primary screen for Rh41 cells (AID 1347108). Note: nearly all actives have a fitted effect of over 70% in size. Note: potency is the fitted concentration of half-maximal effect. In short, it runs like this: (§1)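 500-1,000 cells/well; 5 h pre-incubation 37 °C/5% CO2; compound pinned; 48 h; CellTiter-Glo, 15 min RT; luminescence. MIPE 11-pt from 0.78 nM, NPC 8-pt from 0.59 nM final. Bortezomib 2.3 µM final as positive control.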

Assay [3] can be described thus: qHTS of pediatric cancer cell lines to identify multiple opportunities for drug repurposing: Primary screen for MG 63 (6-TG R) cells (AID 1347105). Note: potency is the fitted concentration of half-maximal effect; nearly all actives have a fitted effect of over 50% in size. In short, it runs like this:
as §1

Assay [4] can be described thus: qHTS of pediatric cancer cell lines to identify multiple opportunities for drug repurposing: Confirmatory screen for NB1643 cells (AID 1347109). Note: nearly all actives have a fitted effect of over 45% in size. Note: potency is the fitted concentration of half-maximal effect. In short, it runs like this: (§2)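 Cells (500-1,000/well) rested 5 h, then received compounds for 48 h; metabolically active cells were measured by CellTiter-Glo luminescence. Final concentrations spanned up to 46 µM (MIPE, 11-point) or 0.59 nM-46 µM (NPC, 8-point) in primary screens, 11-point in follow-ups.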

Assay [5] in a line: qHTS of pediatric cancer cell lines to identify multiple opportunities for drug repurposing: Confirmatory screen for A673 cells (AID 1347110).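 Note: potency is the fitted concentration of half-maximal effect; cells exposed to compound for 48 h before the viability read; nearly all actives have a fitted effect of over 65% in size.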 The method, boiled down: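 Viability was read as ATP luminescence (CellTiter-Glo) after 48 h of compound exposure at 37 C in A673 cells seeded at 500-1,000/well. Titrations reached 46 uM final, with 11 points in the confirmatory screen. Concentration-response curves were fitted directly.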

Assay [6] can be described thus: qHTS of pediatric cancer cell lines to identify multiple opportunities for drug repurposing: Confirmatory screen for SK-N-MC cells (AID 1347111).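 Note: potency is the fitted concentration of half-maximal effect; cells exposed to compound for 48 h before the readout; nearly all actives have a fitted effect of over 70% in size.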 The method, boiled down: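 Seed 500-1,000 cells/well; rest 5 h at 37 degrees C. Pin-transfer compounds, 11-point titration. Incubate 48 h. Add CellTiter-Glo, 15 min RT, read luminescence.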
Assay [7] can be described thus: qHTS of pediatric cancer cell lines to identify multiple opportunities for drug repurposing: Primary screen for Rh30 cells (AID 1347107). Note: nearly all actives have a fitted effect of over 75% in size. Note: potency is the fitted concentration of half-maximal effect. In short, it runs like this:
as §2

The nature of assay [8]: qHTS of pediatric cancer cell lines to identify multiple opportunities for drug repurposing: Confirmatory screen for LAN-5 cells (AID 1347113). Note: nearly all actives have a fitted effect of over 65% in size. Note: potency is the fitted concentration of half-maximal effect. In short, it runs like this: as §2
The nature of assay [9]: qHTS of pediatric cancer cell lines to identify multiple opportunities for drug repurposing: Confirmatory screen for BT-12 cells (AID 1347112). Note: nearly all actives have a fitted effect of over 55% in size. Note: potency is the fitted concentration of half-maximal effect. In short, it runs like this:
as §2

The nature of assay [10]: qHTS of pediatric cancer cell lines to identify multiple opportunities for drug repurposing: Confirmatory screen for DAOY cells (AID 1347114). Note: nearly all actives have a fitted effect of over 65% in size. Note: potency is the fitted concentration of half-maximal effect. The method, boiled down:
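Viability measured as metabolically active cells via CellTiter-Glo luminescence following 48 hours of compound exposure, 11-point dilutions in confirmatory testing. 500-1,000 cells/well plated 5 hours before dosing; controls were DMSO and 2.3 µM bortezomib.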

Structures are written as SMILES. Inconclusive results are not listed. Calls of active or inactive are those of the source. Calls come from the whole dose curve; as a rule, active = well fitted curve in the direction sought with a large enough effect; inconclusive = small, poorly fitted or top-dose-only effect, or another doubt; inactive = no such curve, though single readings can be large; an effect the other way counts as inactive or inconclusive.

`c1ccc2c(CCNc3ccc(Nc4ccncc4)cc3)c[nH]c2c1`: in assay [1], the Potency entry is “inactive”. The Potency in assay [2] was 18700 nM (active).
For `COC(=O)Nc1ccc(-c2nc(N3CCOCC3)c3cnn(C4CCN(Cc5cccnc5)CC4)c3n2)cc1`, the Potency is 235 nM (active) in [3], 132 nM (active) in [2], 1310 nM (active) in assay [5] and 1040 nM (active) in [6]. Besides, in [4], the Potency entry is “inactive”.
For `Nc1ccn([C@@H]2O[C@H](CO)[C@H](O)C2(F)F)c(=O)n1`, the Potency result in assay [1], in assay [7] and in assay [2] was “inactive” each time. Also, in assay [5], the Potency is 58.5 nM (active).
As to `Cn1c(=O)n(-c2ccc(C(C)(C)C#N)cc2)c2c3cc(-c4cnc5ccccc5c4)ccc3ncc21`, the Potency was 14.8 nM (active) in assay [3]; 132 nM (active) in assay [2]; 2610 nM (active) in assay [5]; 2330 nM (active) in assay [6]; 2080 nM (active) in assay [8].
For the molecule `CCCCCN(CCC12CC3CC(CC(C3)C1)C2)C(=O)NCCCc1ccncc1`, the Potency result in assay [1] and in assay [7] was “inactive” in each case.
As to `Cc1nc2ccc(CN(C)c3ccc(C(=O)N[C@@H](CCC(=O)O)C(=O)O)s3)cc2c(=O)[nH]1`, the Potency entry in assay [1], in [7], in [2], in assay [4], in assay [9] and in [8] was “inactive” in each case. In addition, the Potency entry in assay [10] is “inactive”. Further, the Potency in assay [5] was 82.7 nM (active); in [6] it was 18.5 nM (active).
`CC[C@H]1CN2CCc3cc(OC)c(OC)cc3[C@H]2C[C@@H]1C[C@@H]1NCCc2cc(OC)c(OC)cc21`: the Potency result in assay [1] and in assay [7] was “inactive” each time. Further, the Potency was 4690 nM (active) in assay [2]; 1850 nM (active) in assay [4]; 657 nM (active) in assay [5]; 293 nM (active) in assay [6]; 261 nM (active) in assay [9]; 165 nM (active) in assay [8]. Besides, the Potency in [10] was 3690 nM (active).
`CNC(=O)c1ccc(-c2cnc3ncc(Cc4ccc5ncccc5c4)n3n2)cc1F`: the Potency result in assay [1], in assay [7] and in [2] was “inactive” in each case.
Consider `O=C(NCCCNc1nc(Nc2cccc(NC(=O)N3CCCC3)c2)ncc1I)c1cccs1`, for which the Potency in [3] was 3720 nM (active); in assay [2], 18700 nM (active).
With `Nc1ncnc2c1c(-c1cccc(OCc3ccccc3)c1)cn2C1CC(CN2CCCC2)C1` (stereo not drawn), the Potency in assay [3] is 18700 nM (active); in [2], 1870 nM (active).
For the molecule `CCCn1c(=O)c2[nH]c(-c3cnn(Cc4cccc(C(F)(F)F)c4)c3)nc2n(CC)c1=O`, the Potency result in assay [1], in [7] and in assay [2] was “inactive” each time.
In the case of `Cc1cc(N2CCOCC2)cc2[nH]c(-c3c(NC[C@@H](O)c4cccc(Cl)c4)cc[nH]c3=O)nc12`, the Potency in [3] is 2960 nM (active); in [2], 296 nM (active); in assay [4], 827 nM (active); in assay [5], 1170 nM (active); in assay [6] it was 737 nM (active); in assay [8] it was 1170 nM (active). The Potency in [10] was 3290 nM (active).
With `O=C(NC1CCNCC1)c1[nH]ncc1NC(=O)c1c(Cl)cccc1Cl`, the Potency in [3] was 3720 nM (active); in [2] it was 743 nM (active); in assay [5], 414 nM (active); in assay [6], 3020 nM (active); in assay [9] it was 3020 nM (active); in assay [10], 1170 nM (active).
Turning to `Cn1c2ccccc2c2c3c(c4c5ccccc5n(CCC#N)c4c21)CNC3=O`, the Potency in assay [3] is 14800 nM (active); in [4] it was 20800 nM (active); in [5], 4650 nM (active); in [6] it was 465 nM (active). For the same molecule, the Potency result in [9] is “inactive”.
With `CCN1CCN(CC(=O)Nc2ccc(-c3cccc4c(=O)cc(N5CCOCC5)oc34)c3sc4ccccc4c23)CC1`, the Potency result in assay [1] is “inactive”. The Potency in assay [7] is 10500 nM (active); in [2], 1660 nM (active).
Regarding `C=CC(=O)Nc1cccc(Oc2nc(Nc3ccc(N4CCN(C)CC4)cc3OC)ncc2Cl)c1`, the Potency entry in assay [1] was “inactive”. Besides, the Potency in assay [7] was 23500 nM (active); in assay [2], 118 nM (active); in [4], 23300 nM (active); in [5], 20800 nM (active); in assay [6], 13100 nM (active).
In the case of `CN(C1CCc2c(c3ccccc3n2CC(=O)O)C1)S(=O)(=O)c1ccc(F)cc1` (stereo not drawn), in assay [1], the Potency entry is “inactive”. Also, in assay [2], the Potency is 3720 nM (active).
On to `CCCNC(=O)Nc1ccc(Oc2ncnc3cc(OC)c(OC)cc23)cc1Cl`, for which the Potency entry in assay [1], in [7] and in [2] was “inactive” throughout.
In the case of `CNC(=O)c1nn(C)c2c1C(C)(C)Cc1cnc(Nc3ccc(N4CCN(C)CC4)cc3)nc1-2`, the Potency result in assay [1] and in assay [7] was “inactive” each time. The Potency in assay [2] is 11800 nM (active); in assay [5], 928 nM (active); in assay [6], 1170 nM (active); in assay [9] it was 9270 nM (active); in assay [8], 1850 nM (active); in assay [10], 9270 nM (active).
Turning to `CC(=O)Nc1nc(C)c(-c2ccc(Cl)c(S(=O)(=O)NCCO)c2)s1`, the Potency in assay [3] is 1480 nM (active); in assay [2], 6620 nM (active); in [4], 16500 nM (active); in assay [6], 8270 nM (active); in assay [8], 6570 nM (active).
As for `CN(C)CCCN=c1c2ccccc2n(C)c2[nH]c(=O)n(C)c(=O)c12`, the Potency was 9350 nM (active) in assay [2], 23300 nM (active) in [4], 23300 nM (active) in [9] and 23300 nM (active) in assay [8]. Further, in assay [10], the Potency result is “inactive”.
For `CCC[C@H](NC(=O)C(C#N)=Cc1cccc(Br)n1)c1ccccc1`, the Potency entry in assay [1] was “inactive”. Also, the Potency in [2] was 14800 nM (active).

The values above are taken from PubChem BioAssay (NCATS).
